# Screening data: PubChem, Broad Institute
# Compounds with a hit are over-represented: about 6.8% of the library has one in this group of screens.
# T cruzi growth-1 – blocks T. cruzi growth in NIH3T3 culture; T. cruzi beta-gal in NIH3T3, GalScreen luminescence, 90 h; inhibition, % at 8.34 µM; 5.9% of 77,000 active; AID 624255;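 active means mean inhibition above about 93%, with at least 55% of replicates each passing it, limit read from the data, passing the limit was not always enough; inconclusive means only one of those two conditions holds; inactive means neither condition holds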
# C diff HTS – blocks growth of Clostridium difficile. growth activity, negative = inhibition, % at 16 µg/mL (by protocol). 0.25% of 86,000 active. Clostridium difficile clinical isolate growth, OD600, 24 h; active compounds read low;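 active means mean growth activity at or below -80% and every replicate also at or below -80%; inconclusive means mean at or below -80% but some replicate above -80%; inactive means mean growth activity above -80%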
# Pf Dd2 growth – inhibitors of Plasmodium falciparum Dd2 growth | P. falciparum Dd2 growth, SYBR Green, 72 h; active compounds read low | activity change, % at 10 µM | 2.3% of 94,000 active; in the data active means activity change below about -80%; inconclusive means no clear call, values can overlap the other calls
# T cruzi growth-2 – blocks T. cruzi growth in NIH3T3 host cells | shares compounds with T cruzi growth-1 | T. cruzi beta-gal in NIH3T3, GalScreen luminescence, 90 h | inhibition, % at 8.35 µM | 72% of 5,600 active;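 active means mean replicate inhibition above about 95% and at least 55% of replicates individually reaching it, limit read from the data; inconclusive means only one of the two criteria is met; inactive means neither criterion is met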
# T cruzi growth-3 – Trypanosoma cruzi proliferation inhibition. 21% of 5,600 active. shares compounds with T cruzi growth-1. T. cruzi beta-gal in NIH3T3, GalScreen luminescence, 90 h. inhibition, % at 2.09 µM;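 active means mean inhibition above about 95%, with at least 55% of replicates also reaching it, limit read from the data; inconclusive means meets just one of the two conditions; inactive means meets neither condition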
# NIH3T3 tox – NIH/3T3 (mouse) viability loss; cytotoxicity (signal decrease), % at 8.35 µM; 14% of 5,600 active; shares compounds with T cruzi growth-1; NIH/3T3 viability, CellTiter-Glo ATP luminescence, 90 h;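 active means mean signal decrease across replicates above about 35% based on untreated-well scatter, with enough replicates individually passing, limit read from the data; inconclusive means no rule stated though some were filed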
# NIH3T3 tox 2 – cytotoxicity in mouse NIH/3T3 fibroblasts; shares compounds with T cruzi growth-1; 56% of 5,600 active; NIH/3T3 viability, CellTiter-Glo ATP luminescence, 90 h; inhibition, % at 24.9 µM;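 active means mean loss of cell viability signal at or above a set limit, and enough replicates individually reaching it; inconclusive means meets only the mean limit or only the replicate share; inactive means meets neither condition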
# Hits are given with their value; i = inactive; ? = inconclusive; nt = not tested or not shown.
SMILES,T cruzi growth-1,C diff HTS,Pf Dd2 growth,T cruzi growth-2,T cruzi growth-3,NIH3T3 tox,NIH3T3 tox 2
CN(C[C@@H]1[C@@H](c2ccccc2)[C@H](CO)N1C(=O)C1CCC1)C(=O)c1ccccn1,i,i,i,nt,nt,nt,nt
C[C@@H]1CCCCO[C@@H](CN(C)C(=O)Nc2ccc(C(F)(F)F)cc2)[C@@H](C)CN([C@H](C)CO)C(=O)c2cc(NC(=O)Nc3ccc(C(F)(F)F)cc3)ccc2O1,115.6,i,i,107.7,i,i,?
O=S(=O)(c1ccc(F)cc1)N1CCCCN2[C@H](C1)[C@@H](c1ccc(-c3ccccc3F)cc1)[C@@H]2CO,107.3,i,i,101.0,i,i,42.1
C[C@H](CO)N1C[C@H](C)[C@H](CN(C)C(=O)c2cc(Cl)cc(Cl)c2)OCc2ccccc2-c2ccccc2C1=O,nt,i,i,nt,nt,nt,nt
CCCN(C)C[C@H]1OCCCC[C@@H](C)Oc2ccc(NC(=O)C3CCCCC3)cc2C(=O)N([C@H](C)CO)C[C@H]1C,i,i,i,nt,nt,nt,nt
C[C@@H]1CN([C@@H](C)CO)C(=O)Cc2cc(NC(=O)Cc3ccccc3)ccc2O[C@@H]1CN(C)Cc1ccc(C(=O)Nc2ccccc2N)cc1,102,i,-81,106,i,i,39
O=C(Nc1ccc(Cl)cc1)N[C@H]1CC[C@@H](CCNC(=O)c2ccccc2F)O[C@@H]1CO,142.0,i,i,i,i,i,i
C[C@@H]1CN([C@@H](C)CO)C(=O)c2cc(-c3cccnc3)cnc2O[C@H]1CN(C)C(=O)Cc1cccnc1,i,i,i,nt,nt,nt,nt
C[C@@H]1CCCCO[C@@H](CN(C)Cc2ccccc2)[C@H](C)CN([C@H](C)CO)C(=O)c2cc(NC(=O)c3ccccc3)ccc2O1,?,i,i,114,i,i,55
CCCC#Cc1ccc2c(c1)O[C@H](CN(C)C(=O)CN(C)C)[C@@H](C)CN([C@H](C)CO)S2(=O)=O,nt,nt,i,nt,nt,nt,nt
Cc1ccc(CN2CC(=O)N3[C@@H](CO)[C@H](c4ccc(-c5cccnc5)cc4)[C@@H]3C2)cc1,nt,i,i,nt,nt,nt,nt
O=C(C[C@@H]1CC[C@@H](NC(=O)C2CCC2)[C@@H](CO)O1)NC1CCCCC1,nt,i,nt,nt,nt,nt,nt
CO[C@@H]1CN(C)C(=O)c2ccc(NC(=O)C3CCCCC3)cc2OC[C@@H](C)N(C)C[C@H]1C,i,i,i,nt,nt,nt,nt
C[C@H]1CN([C@@H](C)CO)C(=O)Cc2cc(NS(=O)(=O)c3cccs3)ccc2O[C@@H]1CN(C)C(=O)Nc1ccccc1,i,i,i,nt,nt,nt,nt
CC(C)CC#Cc1ccc2c(c1)O[C@H](CN(C)C(=O)C1CCC1)[C@H](C)CN([C@@H](C)CO)S2(=O)=O,i,i,i,nt,nt,nt,nt
CO[C@@H]1CN(C)C(=O)c2ccc(NC(=O)C3CC3)cc2OC[C@H](C)N(Cc2cc(F)ccc2F)C[C@H]1C,i,nt,i,nt,nt,nt,nt
CC(C)NC(=O)Nc1ccc2c(c1)C(=O)N([C@H](C)CO)C[C@@H](C)[C@H](CN(C)C(=O)Nc1ccc(C(F)(F)F)cc1)OCCCC[C@@H](C)O2,i,i,i,nt,nt,nt,nt
COc1ccc2c3c(n(C)c2c1)[C@H](CO)N(C(=O)c1ccc(F)cc1)CC31CN(C(=O)Nc2ccc(F)cc2)C1,nt,i,i,nt,nt,nt,nt
C[C@@H]1CCCCO[C@@H](CN(C)S(=O)(=O)c2ccc(F)cc2)[C@H](C)CN([C@@H](C)CO)C(=O)c2cc(NS(=O)(=O)c3ccc(Cl)cc3)ccc2O1,103,i,i,95,i,i,34
COc1ccc2c3c(n(C)c2c1)[C@@H](CO)NCC31CN(C(=O)c2ccc(F)cc2)C1,nt,nt,i,nt,nt,nt,nt
C/C=C/c1ccc(C2[C@@H]3CN(S(=O)(=O)c4ccccc4)C[C@H]2N3)cc1 (stereo not given in full),nt,i,i,nt,nt,nt,nt
C[C@H](CO)N1C[C@H](C)[C@@H](CN(C)C(=O)Nc2cccc3ccccc23)Oc2c(NC(=O)Nc3ccc(C(F)(F)F)cc3)cccc2C1=O,97.1,i,i,104.0,i,i,103.2
O=C(C1CCCC1)N1CC(=O)N2[C@H](CO)[C@@H](c3ccc(C#CCc4ccccc4)cc3)[C@@H]2C1,nt,i,?,nt,nt,nt,nt
CN(C)C(=O)C[C@H]1C[C@H]2c3cc(NC(=O)CC4CC4)ccc3O[C@H]2[C@@H](CO)O1,i,nt,i,nt,nt,nt,nt
O=C(Nc1cccc(F)c1)N1CCCCN2[C@H](CO)[C@@H](c3ccc(C#Cc4ccccc4)cc3)[C@@H]2C1,i,i,i,nt,nt,nt,nt
C[C@H](CO)N1C[C@H](C)[C@@H](CN(C)Cc2ccc(C(=O)O)cc2)Oc2c(NC(=O)c3nc4ccccc4s3)cccc2C1=O,i,i,i,nt,nt,nt,nt
